# PubChem BioAssay
# For some of these results: Measured potencies and affinities stand elsewhere. Activity calls are given as the source filed them. Rule as the data show it, unless noted: active = inhibition above about 80%; inactive = the rest.
# Assays:
# [1] = system: Aerobactin synthetase IucA (Klebsiella pneumoniae hvKP1); experiment: Biochemical IucA enzyme inhibition primary screen of the Spectrum library (AID 1346200; call rule not given here;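 also: 100% = wells without compound and 0% = wells lacking enzyme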); conditions: malachite green pyrophosphate, A620, at 8 µM, stronger effect = lower value
# [2] = LFS_MB_1R medulloblastoma cell growth inhibition, synergistic combos for chromothripsis tumors, cisplatin or BGB combos (AID 1671452); conditions: LFS_MB_1R medulloblastoma cells, stronger effect = higher value;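 also: cells exposed for 96 hours before readout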
# [3] = CRL2098 osteosarcoma cell growth inhibition, synergistic combos for chromothripsis tumors, BGB or cisplatin IC20 combos (AID 1671454); conditions: CRL2098 osteosarcoma cells, drug combinations, stronger effect = higher value;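 also: cells exposed for 96 h before readout; 0% = vehicle DMSO and 100% = killing by high DMSO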
# [4] = HD-MB03 medulloblastoma cell growth inhibition, synergistic combos for chromothripsis tumors, BGB or cisplatin IC20 combos (AID 1671455; in the data active = inhibition above about 83%;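 also: 0% = vehicle DMSO and 100% = high DMSO as cytotoxic control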); conditions: HD-MB03 medulloblastoma cells, stronger effect = higher value
# [5] = UWB1.289 ovarian carcinoma cell growth inhibition, synergistic combos for chromothripsis tumors, BGB or cisplatin combos (AID 1671456); conditions: UWB1.289 ovarian carcinoma cells, stronger effect = higher value;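 also: cells exposed to compound for four days; 0% = vehicle DMSO and 100% = killing by high DMSO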
# [6] = LFS_MB_2R medulloblastoma cell growth inhibition, synergistic combos for chromothripsis tumors, cisplatin combos (AID 1671457); conditions: LFS_MB_2R medulloblastoma cells, stronger effect = higher value;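 also: cells exposed to compound for four days before readout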
# [7] = UWB1.289_BRCA1 ovarian cancer growth, cell-based, BGB or cisplatin combinations (AID 1671459); conditions: UWB1.289 BRCA1 ovarian carcinoma, drug combinations, stronger effect = higher value
# [8] = human astrocyte viability loss, single and combined drugs, cytotoxicity control for chromothriptic childhood tumor combination screen, cell-based, BGB or cisplatin IC20 combos (AID 1671460); conditions: Human astrocytes, drug combinations, stronger effect = higher value;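 also: cells exposed to compounds for 96 hours before viability readout; 0% = vehicle and 100% = killing control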
# [9] = growth inhibition of RCMB18 medulloblastoma cells, cell-based, cisplatin and BGB IC40 combos (AID 1671462); conditions: stronger effect = higher value;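 also: cells exposed to compound for four days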
# [10] = growth inhibition of CRL1545 osteosarcoma cells, cell-based, cisplatin and BGB IC20 combos (AID 1671464); conditions: stronger effect = higher value;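 also: cells exposed to compound for 96 hours before readout; 0% = vehicle DMSO and 100% = high DMSO killing control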
# [11] = inhibitors of Cryptococcus chitosan production, flow cytometry, Cibacron Brilliant Red staining (AID 1347148; call rule not given here;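 also: compound exposure lasted three days at 37 degrees C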); conditions: Cryptococcus neoformans chitosan, stronger effect = lower value; at 10 µM unless noted
# [12] = Cy5 fluorescence interference with SSB-bound oligo, artefact control for HCV NS3 helicase inhibitor project, biochemical, NIH Clinical Collection, E. coli SSB (AID 743268; call rule not given here)
# [13] = system: Hepatitis C virus NS3 helicase; experiment: HCV NS3 helicase inhibitors, primary screen, biochemical, fluorescence polarization, NIH Clinical Collection (AID 743270; call rule not given here); conditions: NS3 helicase binding to Cy5-dT15 DNA, stronger effect = higher value, concentration not given here
# [14] = biological target: Single-stranded DNA-binding protein (Escherichia coli (strain K12)) (UniProt P0AGE0); experiment: E. coli SSB displacement from DNA, counter-screen for HCV NS3 helicase inhibitor project, biochemical, fluorescence polarization, NIH Clinical Collection (AID 743271; in the data active = inhibition above about 28%); conditions: stronger effect = higher value, concentration not given here
# [15] = fluorescence interference in NS3h assay format, artefact control for HCV NS3 helicase inhibitor project, biochemical, NIH Clinical Collection (AID 743272; call rule not given here;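 also: HCV NS3 helicase with a Cy5 labelled single stranded DNA probe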); conditions: fluorescence interference counterscreen, stronger effect = lower value
# [16] = polyglutamine-triggered caspase-3 activation inhibitors, cell-based (AID 1583); conditions: polyglutamine-induced caspase-3 activation, cell assay; stronger effect = higher value;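 tested at 10 µM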
# [17] = suppressors of polyQ aggregation in yeast, 75Q-TubU reporter (AID 1593); conditions: Yeast 75Q polyglutamine aggregation reporter
# [18] = rescue of polyQ-huntingtin neuronal dysfunction in worms, whole organism, C. elegans mechanosensory neurons, N-terminal huntingtin (AID 1599); conditions: touch response, stronger effect = higher value
# [19] = inhibitors of mitochondrial cytochrome c release, biochemical, purified mitochondria (AID 1603); conditions: stronger effect = lower value;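 also: mouse liver mitochondria challenged with calcium chloride; signal normalized to the plate average as 100%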
# [20] = inhibitors of polyQ protein aggregation (AID 1604); conditions: polyglutamine-induced protein aggregation inhibition assay; stronger effect = higher value; tested at 2.5 µM
# [21] = measured here: combination with cisplatin, at 0.5 µM
# [22] = measured here: combination with cisplatin, at 5 µM
smiles,measurement,setting,value
O=C(NC(=O)c1c(F)cccc1F)Nc1cc(Cl)c(OC(F)(F)C(F)C(F)(F)F)cc1Cl (stereo unspecified),activity remaining,[1],94.5% (inactive)
Cn1c(CCCC(=O)O)nc2cc(N(CCCl)CCCl)ccc21,inhibition,[2]; at 0.5 µM,-36.7% (inactive)
same,inhibition,"[2]; measured here: combination with BGB IC40, at 0.05 µM",-23.8%
same,inhibition,[2]; [21],-14.3%
same,inhibition,[2]; [22],-23.5%
same,inhibition,[3]; at 0.5 µM,-98.8% (inactive)
same,inhibition,"[3]; measured here: combination with BGB at IC20, at 0.5 µM",-103%
same,inhibition,"[3]; measured here: combination with cisplatin at IC20, at 0.5 µM",-129%
same,inhibition,[4]; at 0.5 µM,-13.4% (inactive)
same,inhibition,"[4]; measured here: combo with BGB at IC20, at 0.5 µM",-11.1%
same,inhibition,"[4]; measured here: combo with cisplatin at IC20, at 0.5 µM",-20.4%
same,inhibition,[5]; at 0.5 µM,-2.34% (inactive)
same,inhibition,"[5]; measured here: inhibition with BGB combination, at 0.05 µM",-13.2%
same,inhibition,"[5]; measured here: inhibition with cisplatin combination, at 0.05 µM",-10.4%
same,inhibition,[6]; at 0.5 µM,-14.6% (inactive)
same,inhibition,[6]; [21],-2.61%
same,inhibition,[6]; [22],-14.7%
same,inhibition,"[7]; BGB combination, concentration series, at 5 µM",-2.78%
same,inhibition,[7]; at 0.5 µM,-6.91% (inactive)
same,inhibition,"[7]; cisplatin combination, concentration series, at 5 µM",-6.97%
same,inhibition,[8]; at 0.5 µM,-9.57% (inactive)
same,inhibition,"[8]; measured here: combo with BGB IC20, at 0.5 µM",-2.95%
same,inhibition,"[8]; measured here: combo with cisplatin IC20, at 0.5 µM",-20%
same,inhibition,[9]; at 0.5 µM,-2.17% (inactive)
same,inhibition,"[9]; cisplatin combo, at 5 µM",-2.69%
same,inhibition,"[9]; measured here: BGB IC40 combination, at 0.05 µM",14.5%
same,inhibition,[9]; [21],15.5%
same,inhibition,"[9]; single agent, at 5 µM",-39.8%
same,inhibition,[10]; at 0.5 µM,-50.3% (inactive)
same,inhibition,"[10]; measured here: with BGB IC20 combination, at 0.5 µM",-68.1%
same,inhibition,"[10]; measured here: with cisplatin IC20 combination, at 0.5 µM",-41.4%
same,inhibition,"[10]; single agent, at 0.05 µM",2.56%
same,inhibition,"[10]; single agent, at 5 µM",-15.4%
CCCCC/C=C\C/C=C\C/C=C\C/C=C\CCCC(=O)NCC(=O)O,fold fluorescence,[11],3.73 (inactive)
C[C@]12CC[C@H](O)CC1=CC[C@@H]1[C@@H]2CC[C@]2(C)C(=O)CC[C@@H]12,fluorescence ratio,[12],0.94 (inactive)
same,inhibition,[13],0.66% (inactive)
same,inhibition,[14],-2.76% (inactive)
same,fluorescence ratio,[15],0.97 (inactive)
c1ccc(C2CC2)c(OCC2=NCCN2)c1,fold fluorescence,[11],4.38 [at 231.2 µM] (inactive)
COP(=S)(OC)Oc1ccc(Sc2ccc(OP(=S)(OC)OC)cc2)cc1,activity remaining,[1],118% (inactive)
CN(C)C(=S)SSC(=S)N(C)C,inhibition,[16],37.5%
same,score,[17],0.02
same,rescue above control,[18],2.19
same,cytochrome c release ratio,[19],3.47
same,inhibition of aggregation,[20],-16.7%
same,activity remaining,[1],97.7% (inactive)
